Among the data in PubChem BioAssay (NCATS) are max response, Potency and outcome values, retold here.

Structures are written as SMILES. “And” between values parts separate entries of the source, which are not always exact repeats. Identical values can stand only once. Inconclusive results are not listed. Where a call stands in place of a potency, no number is given. The source made the active and inactive calls. Unless noted, the call rests on the fitted dose curve.

Sequence of Peroxisome proliferator-activated receptor gamma (Homo sapiens) (P37231 whole entry, looked up): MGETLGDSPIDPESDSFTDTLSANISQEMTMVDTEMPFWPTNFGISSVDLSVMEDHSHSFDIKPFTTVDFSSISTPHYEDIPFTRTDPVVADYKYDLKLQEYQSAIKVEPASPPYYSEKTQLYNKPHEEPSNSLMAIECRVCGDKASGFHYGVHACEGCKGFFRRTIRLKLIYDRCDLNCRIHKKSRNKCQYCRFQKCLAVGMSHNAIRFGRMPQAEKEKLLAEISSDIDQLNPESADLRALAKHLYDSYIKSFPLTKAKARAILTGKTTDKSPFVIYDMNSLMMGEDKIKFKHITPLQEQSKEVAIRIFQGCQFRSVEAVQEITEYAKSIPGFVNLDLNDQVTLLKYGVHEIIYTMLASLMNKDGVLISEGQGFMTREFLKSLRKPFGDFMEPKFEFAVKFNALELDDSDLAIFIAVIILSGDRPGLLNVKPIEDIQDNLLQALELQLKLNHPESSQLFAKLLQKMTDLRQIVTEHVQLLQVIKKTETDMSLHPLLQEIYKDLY

Test system in one test: not listed separately
Description: qHTS assay for small molecule antagonists of peroxisome proliferator-activated receptor delta signaling (AID 588535; active means well fitted inhibition curve with a large enough effect in the signal ratio, with a control signal flat, not every such curve was filed as active; the % refers to the signal ratio;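 on max response: cells co-treated with a PPAR-delta agonist as stimulator during compound exposure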). As to conditions: HEK293T PPARd-UAS-bla, beta-lactamase FRET ratio, 18 h; 460 nm channel. Put shortly:
(§1)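 Antagonist-mode beta-lactamase reporter (GeneBLAzer PPAR-delta-UAS-bla) in HEK293T cells, 2% charcoal/dextran FBS, 4000 cells/well. Compound titrations, 18 h at 37 C; CCF4 ratio read, IC50 and efficacy from Hill fits.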
For orientation: Quantitative high-throughput screening tests each substance at several concentrations.
Take `CC(C)OC(=O)Nc1cccc(Cl)c1`: the max response was 2.77%.
For `CNC(=O)Oc1cccc2c1OC(C)(C)O2`, the max response was 28.5%.
With `CCCCSP(=O)(SCCCC)SCCCC`, the max response is -5.76%.
On the same count and under the same terms, then `CCS(=O)CCSP(=O)(OC)OC` (configuration not stated), with 34.5%.
Still for that read-out and setting: the result for `COP(N)(=O)SC` (configuration not stated) reads 57.3% and -26.4%; that for `CC(C)(C)C(=O)C(Oc1ccc(Cl)cc1)n1cncn1` (configuration not stated), -36.1% and 32.9%; that for `CC(C)N1C(=O)c2ccccc2NS1(=O)=O`, 55.3%.
On to `O=C(O)COc1cc(Cl)c(Cl)cc1Cl`, for which the max response is 15.2%.
Same read-out and setting: then `CNC(=O)CSP(=S)(OC)OC`, with 27.9%; and `N#Cc1c(Cl)cccc1Cl`, with 41.3%.
Still for that read-out and setting: then `COc1nc(NC(C)C)nc(NC(C)C)n1`, with 7.33%.
For the compound `CNC(=O)Oc1ccccc1OC(C)C`, the max response amounted to 17.8%.

In the next test the target is Peroxisome proliferator-activated receptor delta (Homo sapiens) (UniProt Q03181). Described as above. As to conditions: HEK293T PPARd-UAS-bla, beta-lactamase FRET ratio, 18 h; series mostly up to 76.7 µM. In a few lines: as §1
Sequence of Peroxisome proliferator-activated receptor delta (Homo sapiens) (Q03181 whole entry, looked up): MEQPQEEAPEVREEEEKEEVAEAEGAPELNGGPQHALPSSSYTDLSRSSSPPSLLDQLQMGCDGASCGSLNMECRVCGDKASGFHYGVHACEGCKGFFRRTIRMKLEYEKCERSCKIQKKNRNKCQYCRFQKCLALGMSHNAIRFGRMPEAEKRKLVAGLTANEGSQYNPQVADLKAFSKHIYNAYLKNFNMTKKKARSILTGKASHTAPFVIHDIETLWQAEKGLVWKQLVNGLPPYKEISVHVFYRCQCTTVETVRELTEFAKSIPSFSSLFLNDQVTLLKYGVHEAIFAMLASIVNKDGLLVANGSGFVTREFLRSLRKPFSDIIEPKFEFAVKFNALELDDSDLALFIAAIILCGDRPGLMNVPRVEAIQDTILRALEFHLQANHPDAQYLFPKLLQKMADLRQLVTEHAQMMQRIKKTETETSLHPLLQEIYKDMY
As for `CC(C)OC(=O)Nc1cccc(Cl)c1`, the Potency entry is “inactive”.
Still for that read-out and setting: the result for `CNC(=O)Oc1cccc2c1OC(C)(C)O2` reads “inactive”.
On the same count and under the same terms, then `COP(N)(=O)SC` (configuration not stated), with “inactive”.
The same measure, in the same setting: then `CC(C)N1C(=O)c2ccccc2NS1(=O)=O`, with “inactive”.
Consider `O=C(O)COc1cc(Cl)c(Cl)cc1Cl`, for which the Potency entry was “inactive”.
Regarding `N#Cc1c(Cl)cccc1Cl`, the Potency result was “inactive”.

For a further test, the target named is Peroxisome proliferator-activated receptor gamma (Homo sapiens) (UniProt P37231). Description: qHTS assay for small molecule agonists of peroxisome proliferator-activated receptor gamma signaling (AID 588536; active means well fitted curve in the direction sought with a large enough effect in the signal ratio, with a control signal flat, not every such curve was filed as active; the % refers to the signal ratio). The conditions noted are these: HEK293 PPARg-UAS-bla, beta-lactamase ratio, 16 h, percent of rosiglitazone response, DMSO as zero; series mostly up to 76.7 µM. In a few lines:
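Ratiometric blue/green fluorescence (405 nm excitation; 460 and 530 nm emission) from CCF4-loaded HEK293 reporter cells serves as signal. Exposure to test compounds lasts 16 h at 37 C in medium containing 1% charcoal/dextran-treated serum.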
Turning to `CC(C)OC(=O)Nc1cccc(Cl)c1`, the outcome was inactive.
On the same count and under the same terms, the result for `CNC(=O)Oc1cccc2c1OC(C)(C)O2` reads “inactive”; that for `CCCCSP(=O)(SCCCC)SCCCC`, “inactive”.
Regarding `CCS(=O)CCSP(=O)(OC)OC` (configuration not stated), the result was inactive.
On to `COP(N)(=O)SC` (configuration not stated), for which the result was inactive.
Still for that read-out and setting: the result for `CC(C)(C)C(=O)C(Oc1ccc(Cl)cc1)n1cncn1` (configuration not stated) reads “inactive”.
Same read-out and setting: the result for `CC(C)N1C(=O)c2ccccc2NS1(=O)=O` reads “inactive”; that for `CCC(=O)Nc1ccc(Cl)c(Cl)c1`, “inactive”; that for `CNC(=O)CSP(=S)(OC)OC`, “inactive”.
Still for that read-out and setting: the result for `N#Cc1c(Cl)cccc1Cl` reads “inactive”; that for `COc1nc(NC(C)C)nc(NC(C)C)n1`, “inactive”; that for `CNC(=O)Oc1ccccc1OC(C)C`, “inactive”.

Another test shares this target. Nature of the test: qHTS assay for small molecule antagonists of peroxisome proliferator-activated receptor gamma signaling (AID 588537; active means well fitted inhibition curve with a large enough effect in the signal ratio, with a control signal flat, not every such curve was filed as active; the % refers to the signal ratio;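 further: reporter cells co-stimulated with 50 nM rosiglitazone agonist during compound treatment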). The conditions noted are these: HEK293 PPARg-UAS-bla, beta-lactamase ratio, antagonist mode; series mostly up to 76.8 µM. Put shortly: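 PPARγ-UAS-bla HEK293 cells (3000/well) in 1% charcoal/dextran-stripped FBS are treated with compound, then stimulated with 50 nM rosiglitazone for 16 h at 37 °C. Read-out is CCF4 β-lactamase fluorescence after 2 h at RT. IC50 comes from Hill fits normalised to rosiglitazone and DMSO.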
Regarding `CC(C)OC(=O)Nc1cccc(Cl)c1`, the Potency entry is “inactive”.
The same measure, in the same setting: the result for `O=C(O)COc1cc(Cl)c(Cl)cc1Cl` reads “inactive”.
On the same count and under the same terms, then `CNC(=O)CSP(=S)(OC)OC`, with “inactive”; and `COc1nc(NC(C)C)nc(NC(C)C)n1`, with “inactive”.

In a further test the target is Vitamin D3 receptor (Homo sapiens) (UniProt P11473). Nature of the test: qHTS assay for small molecule antagonists of vitamin D receptor signaling (AID 588541).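 Further: receptor activated by calcitriol during compound treatment.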 The conditions noted are these: HEK293T VDR-UAS-bla, beta-lactamase ratio, antagonist mode; series mostly up to 76.7 µM. Put shortly: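 VDR-UAS-bla HEK293T cells in 2% charcoal-stripped FBS were stimulated with 1-alpha,25-dihydroxyvitamin D3 (3 nM final) plus compound for 16 h at 37 C. The beta-lactamase CCF4 readout was normalized to 50 nM agonist and DMSO, and Hill fits gave IC50.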
Sequence of Vitamin D3 receptor (Homo sapiens) (P11473 whole entry, looked up): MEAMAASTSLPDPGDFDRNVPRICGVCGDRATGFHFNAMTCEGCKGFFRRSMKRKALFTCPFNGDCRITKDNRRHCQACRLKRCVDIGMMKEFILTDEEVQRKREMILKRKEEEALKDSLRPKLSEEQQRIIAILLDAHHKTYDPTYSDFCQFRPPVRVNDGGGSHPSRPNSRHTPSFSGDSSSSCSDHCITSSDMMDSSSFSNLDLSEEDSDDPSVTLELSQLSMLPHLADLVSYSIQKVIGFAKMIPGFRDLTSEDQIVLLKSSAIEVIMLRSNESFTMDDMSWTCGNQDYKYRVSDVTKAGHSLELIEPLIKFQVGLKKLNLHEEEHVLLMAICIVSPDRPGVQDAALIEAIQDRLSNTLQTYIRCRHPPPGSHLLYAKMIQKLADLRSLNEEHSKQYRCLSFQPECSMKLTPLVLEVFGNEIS
With `CC(C)OC(=O)Nc1cccc(Cl)c1`, the outcome was inactive.
In the case of `CNC(=O)Oc1cccc2c1OC(C)(C)O2`, the outcome was inactive.
`CCCCSP(=O)(SCCCC)SCCCC`: the outcome was inactive.
Still for that read-out and setting: the result for `CCS(=O)CCSP(=O)(OC)OC` (configuration not stated) reads “inactive”; that for `COP(N)(=O)SC` (configuration not stated), “inactive”; that for `CC(C)(C)C(=O)C(Oc1ccc(Cl)cc1)n1cncn1` (configuration not stated), “inactive”.
Regarding `CC(C)N1C(=O)c2ccccc2NS1(=O)=O`, the result was inactive.
On the same count and under the same terms, then `O=C(O)COc1cc(Cl)c(Cl)cc1Cl`, with “inactive”; and `CCC(=O)Nc1ccc(Cl)c(Cl)c1`, with “inactive”; and `CNC(=O)CSP(=S)(OC)OC`, with “inactive”.
Same read-out and setting: then `COc1nc(NC(C)C)nc(NC(C)C)n1`, with “inactive”; and `CCc1cccc(C)c1N(C(=O)CCl)C(C)COC` (configuration not stated), with “inactive”.
Regarding `CNC(=O)Oc1ccccc1OC(C)C`, the outcome was inactive.
